Bioassay records (PubChem BioAssay)
Sampled rows, rich in hits. Any-hit rate of the full collection: about 7.4%.
ELG1 genotox: qHTS screen for small molecules that induce genotoxicity in human embryonic kidney (HEK293T) cells expressing luciferase-tagged ELG1; HEK293T ELG1-luciferase reporter, luminescence, 16 h; Potency, µM (doses to about 46 µM), without a hit: at the top dose activity change, positive = activation, usual class: activators; 330,000 compounds, 1.3% hits; AID 504466, 2011; note: % of control where 0% means no effect; nearly all actives have a fitted effect of over 60% in size
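ELG1-luciferase HEK293T cells, 2,000/well; compound pinned in; 16 hr, 37 °C, 5% CO2; ONE-Glo, 30 min RT; luminescence on CCD imager.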
FLuc counter: qHTS profiling assay for firefly luciferase inhibitor/activator using purifed enzyme and Km concentrations of substrates (counterscreen for miR-21 project); purified FLuc, Km substrates, luminescence inhibition; Potency, µM (series often up to 57.5 µM), for the others: top-dose activity change, negative = inhibition, most hits filed as inhibitors; Luciferin 4-monooxygenase (Photinus pyralis), P08659; AID 588342, 2011; 360,000 compounds, 6.9% hits;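 note: plate controls were vehicle for no effect and reference inhibitor for full effect; nearly all actives have a fitted effect of over 55% in size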
Target sequence (P08659 whole entry, looked up): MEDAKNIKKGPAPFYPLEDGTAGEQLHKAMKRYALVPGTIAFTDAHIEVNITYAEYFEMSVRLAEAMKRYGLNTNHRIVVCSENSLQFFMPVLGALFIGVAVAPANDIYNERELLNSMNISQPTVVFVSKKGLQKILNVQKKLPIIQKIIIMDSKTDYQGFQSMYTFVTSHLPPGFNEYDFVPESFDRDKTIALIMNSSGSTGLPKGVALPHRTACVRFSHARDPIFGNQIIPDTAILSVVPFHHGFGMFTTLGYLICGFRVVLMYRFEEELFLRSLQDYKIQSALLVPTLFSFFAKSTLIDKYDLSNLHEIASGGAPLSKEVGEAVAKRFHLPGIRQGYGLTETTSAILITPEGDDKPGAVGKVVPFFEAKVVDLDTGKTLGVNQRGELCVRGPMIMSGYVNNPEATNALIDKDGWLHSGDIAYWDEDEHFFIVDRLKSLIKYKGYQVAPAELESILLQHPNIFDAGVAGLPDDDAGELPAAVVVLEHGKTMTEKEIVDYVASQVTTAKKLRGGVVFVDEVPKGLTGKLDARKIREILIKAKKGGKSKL
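Purified P. pyralis luciferase (10nM final) with 10uM D-luciferin and 10uM ATP (Km levels) in 50mM Tris acetate pH 7.5, 10mM Mg acetate, 0.01% Tween-20, 0.05% BSA; qHTS 6-point titration, ~60 µM downward; luminescence read.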
Rab9 promoter act: qHTS Assay for Rab9 Promoter Activators. Huh7 Rab9 promoter-luciferase reporter, luminescence, 24 h. Potency, µM (titrated, usually from 9.22 µM), for inactives: top-dose activation, negative = inhibition, actives largely listed as activators. 320,000 compounds, 2.8% hits. AID 485297, 2010; note: % of control where 0% means no effect; nearly all actives have a fitted effect of over 60% in size
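Cell-based reporter: Huh7 stable for Rab9 promoter-driven luciferase, plated in reduced-serum medium with 10% FBS at 1500 cells/well, compound-treated 24 h at 37 °C, luminescence read after 10 min reagent.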
NPC1 prom act: qHTS Assay for NPC1 Promoter Activators | Huh7 NPC1 promoter luciferase reporter, 24 h | AID 485313, 2010 | Potency, µM (highest dose often 9.22 µM), inactives show at the highest dose activation, hits mostly activators | 320,000 compounds, 2.4% hits; note: % of control where 0% means no effect; nearly all actives have a fitted effect of over 60% in size
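In 1536-well qHTS, Huh7 cells harboring an NPC1 promoter–luciferase construct received compound for 24 h; activation was quantified by luminescence following luciferase reagent addition.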
SMN2 splice up: qHTS Assay for Enhancers of SMN2 Splice Variant Expression; 210,000 compounds, 2.8% hits; Potency, µM (highest dose often 46.1 µM), for the others: at the top dose activity change, positive = activation, most hits filed as activators; HEK293 SMN2-luciferase splicing reporter, luminescence, 30-36 h; note: % of control where 0% means no effect; nearly all actives have a fitted effect of over 55% in size
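HEK293 cells carry an SMN2 minigene-luciferase reporter in which exon 7 inclusion puts luciferase in frame. Cells were seeded at 2000 cells/well, attached for 10-12 hours, then exposed to compounds for 30-36 hours at 37C before ONE-Glo luminescence.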
* hit, by the source's call; ? = inconclusive; . = no result given. Calls come from the whole dose curve; as a rule, active = well fitted curve in the direction sought with a large enough effect; inconclusive = small, poorly fitted or top-dose-only effect, or another doubt; inactive = no such curve, though single readings can be large; an effect the other way counts as inactive or inconclusive. Potency is the fitted concentration of half-maximal effect.

SMILES	ELG1 genotox	FLuc counter	Rab9 promoter act	NPC1 prom act	SMN2 splice up
O=C(/C=C/c1ccco1)Nc1ccc2nn(-c3ccccc3)nc2c1	1%	-18%	?	22%	16%
COc1ccc(CCNC(=O)CCS(=O)(=O)c2cc3c(cc2Cl)NC(=O)CO3)cc1OC	.	-7%	.	.	.
COc1ccccc1NC(=O)COc1ccc2ccccc2c1	2%	15µM*	1%	2%	.
CC1CCN(c2nc(-c3ccc(C(C)(C)C)cc3)nc3ccccc23)CC1	.	5.4µM*	.	.	-1%
COCCOC(=O)c1c(-c2ccccc2)c(-c2ccccc2)nn(C)c1=O	.	-2%	.	.	-11%
CC(Oc1ccc(C(=O)c2ccccc2)cc1)C(=O)N1CCOCC1 (stereo not drawn)	2%	3%	-3%	-5%	.
Cc1ccc(-c2cc3ccccc3nc2N2CCOCC2)cc1	-4%	4%	0%	3%	-18%
CCN=C1NN=C(c2ccc(C)cc2)CS1	?	1.1µM*	?	?	?
Cc1ccc(OCC(=O)Nc2cccc(C)n2)c(C)c1	4.1µM*	4.3µM*	?	?	23%
Cc1ccc(/C=N/NC(=O)c2ccncc2)o1	0%	0%	-8%	1%	-17%
COCCn1c(COc2ccc(C)cc2)nc2ccccc21	11%	9.5µM*	?	?	7%
O=C(Nc1cccnc1Cl)c1ccc2c(Cl)c3c(nc2c1)CCC3	2.3µM*	0.85µM*	0.71µM*	1µM*	?
O=C(O)CCC(=O)NNC(=O)c1ccc(-c2ccccc2)cc1	2%	19µM*	1%	-1%	26%
CSc1nccc(-c2sc(SC)c(C#N)c2-c2ccccc2)n1	2%	3%	3%	-3%	.
COc1ccc(/C=N/NC(=O)c2ccccc2Cl)cc1CSc1nc2ccccc2s1	?	-1%	2%	-17%	-43%
O=C(Nc1ccc2c(c1)CCC2)c1ccc(Cl)nc1	?	12µM*	?	15%	?
COc1ccc(CNC(=O)c2ccc(-c3ccccc3)cc2)cc1OC	2%	2%	0%	-4%	-32%
O=C(N/N=C/c1ccc([N+](=O)[O-])o1)c1cc(-c2cccc(Br)c2)nc2ccccc12	-3%	4.8µM*	23%	0%	-64%
CC1=NN(c2ccccc2)C(=O)/C1=C/c1cccc(C)c1	7%	24µM*	1%	-4%	.
CCOc1ccccc1NC(=O)CCC(=O)Nc1ccccc1OCC	8%	6%	-1%	9%	5%
CC(=O)c1cccc(NC(=O)COC(=O)Cn2cnc3ccccc32)c1	0%	.	.	.	.
CN(CC(=O)Nc1ccc(F)c(F)c1F)C(=O)C1CCN(C(=O)Nc2ccccc2)CC1	-2%	5%	3%	-1%	.
CCC1CCCCN1CC(=O)c1c(C)[nH]c2cc(C)ccc12 (stereo not drawn)	0%	-2%	4%	-2%	.
COc1cccc(C=Nc2ccccc2C#N)c1O	0%	2.7µM*	-2%	-2%	?
Cc1ccccc1OCCCCn1c(CO)nc2ccccc21	-6%	-12%	-9%	-11%	-54%
SMILES	ELG1 genotox	FLuc counter	Rab9 promoter act	NPC1 prom act	SMN2 splice up
COc1ccc(CNC(=O)C2CCCN(S(=O)(=O)c3c(C)noc3/C=C/N(C)C)C2)cc1 (stereo not drawn)	-2%	2%	-1%	-2%	.
CCCOc1ccc(-c2nc3ccccc3c(=O)o2)cc1	.	0.67µM*	.	.	16µM*
O=C(Nc1ccncc1)c1cc2ccccc2cc1O	?	1.7µM*	1.4µM*	2µM*	.
CC(/C=C/c1ccccc1F)=N\NC(=O)c1ccccc1	?	17µM*	3.2µM*	?	16µM*
COc1ccc(-c2nc(SCC(=O)NCc3nc4ccccc4n3C)n3[nH]c(=O)cc3n2)cc1	.	4%	.	.	.
CC1CCC/C(=C\Nc2ccc3c(c2)OCO3)C1=O (stereo not drawn)	10µM*	8.5µM*	?	?	?
O=C(CN1C(=O)c2ccc([N+](=O)[O-])cc2C1=O)NC1CCCCCC1	3%	3%	-6%	0%	.
Cc1ccc(-n2c(CCC(=O)O)ccc2-c2cccs2)cc1C	2%	12µM*	-8%	2%	-12%
COc1ccc(-c2nnc(SCC(=O)NC3CCCCC3)nc2-c2ccc(OC)cc2)cc1	.	4%	.	.	.
O=C(Nc1ccc(-c2nc3cccnc3s2)cc1)c1cccnc1Cl	0.82µM*	1.7µM*	0.79µM*	0.32µM*	.
COc1ccc(NC(=S)Nc2cc(C)[nH]n2)cc1Cl	15%	17µM*	?	?	.
COc1ccccc1-n1cnc2sc(-c3ccccc3)cc2c1=O	5%	11µM*	2.8µM*	?	-20%
O=C(Nc1ccccc1)c1ccc(-c2ccccc2C(F)(F)F)o1	16%	17µM*	19%	21%	16%
Cc1csc(SCC(=O)c2cc(C)n(Cc3cccs3)c2C)n1	?	0.17µM*	0.32µM*	?	-62%
O=C(COc1ccc(Cl)cc1Cl)NC(=O)N1CCCCC1	2.9µM*	3.4µM*	?	25%	2.2µM*
CN(C(=O)COC(=O)C1(C)CC1(Cl)Cl)c1c(N)n(Cc2ccccc2)c(=O)[nH]c1=O (stereo not drawn)	2%	3%	8%	0%	.
O=[N+]([O-])c1ccc(COc2ccccc2/C=N/O)cc1	13%	?	?	?	16µM*
COc1ccc(N(C)C(=O)C2CCN(S(=O)(=O)c3cccc4nonc34)CC2)c(OC)c1	-8%	1%	-1%	2%	.
S=C(Nc1ccc(Nc2ccccc2)cc1)NC1CCCCCC1	-3%	1%	-11%	-12%	-33%
N#C/C(=C\c1cccnc1)c1ccc([N+](=O)[O-])cc1	-4%	-11%	3%	-3%	.
COc1ccc(C(C)(C)C)cc1NC(=O)CCCN1C(=O)NC(C)(C)C1=O	1%	0%	2%	0%	.
Cc1sc(NC(=O)c2ccco2)c(C(=O)c2ccc(Cl)cc2)c1C	1%	-9%	-2%	-1%	-19%
CC(C)C(=O)Nc1cccc(-c2cn3ccsc3n2)c1	?	15µM*	29%	13%	23%
CCCNC(=O)c1cnc2c(-c3ccc(OCC)c(OCC)c3)c(C)nn2c1-c1ccccc1	.	-2%	.	.	.
COc1ccc(Nc2ncnc3nc[nH]c23)cc1OC	-1%	-3%	-3%	6%	?
